The text below walks through data of the OligoGym collection.
Also: reference of the scale not given here.

The test deals with ENAM. Kind of test: pooled miR-30 sensor sort-seq; sequence = guide strand. As to conditions: shRNA.
TACTGTTGAGAGTTTCTCCAGG returned a sensor-assay potency score (higher = more potent) of 0.393.

In turn, TTGAACTTGTTGATTTCTGTAA registered a sensor-assay potency score (higher = more potent) of 0.247.

On to TAGAGCTAGTGGATTGTCCTTG, for which the sensor-assay potency score (higher = more potent) stood at 0.779.

Take TTCTTTATAGAACATGGTGTGT: the sensor-assay potency score (higher = more potent) was -0.573.

TAAATTGTTCCTCAGTAGCTAA yielded a sensor-assay potency score (higher = more potent) of -0.863.

On to TGAAATACCACTGTCTTCCTGA, for which the sensor-assay potency score (higher = more potent) was determined as 0.779.

As for TTTAGGAGGATCTTCTTCTTTG, the sensor-assay potency score (higher = more potent) is -0.209.

As to TAGTCTTGTAGAGCTAGTGGAT, the sensor-assay potency score (higher = more potent) was -0.371.

On to TATAATTTGATTTATTAACTTC, for which the sensor-assay potency score (higher = more potent) is -0.315.

With TTGAGGTATATTGTTCACCTTC, the sensor-assay potency score (higher = more potent) was -0.314.

The sequence TTATTTGTTCTTTTGGACCCAG came in with a sensor-assay potency score (higher = more potent) of 0.0187.
